About 83,000 compounds went through this panel and 20% of them were active in at least one assay; those are over-represented in the sample as a whole.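 For each line, cells grew in 96-well plates with the test compound present at a single concentration for 48 hours.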 A number with no mark means an inactive call. Active and inactive are the calls of the source.
test system: SN12C renal; assay: NCI-60 one-dose screen, 48 h (100 = growth as untreated, 0 = no growth, -100 = all killed); conditions: 10 µM unless noted
Description: Growth inhibition of the SN12C human tumor cell line is measured as a screen for anti-cancer activity. Cells are grown in 96 well plates and exposed to the test compound for 48 hours. Compounds are tested at a single concentration, which is 10^-5 M for most compounds. The reported endpoint is percent growth (GI% or GIPRCNT), where numbers from 0 - 100% represent growth inhibition, and numbers from -100% - 0 represent cell death. For example, a value of 40 represents 60% growth inhibition. A value of 0 means no net growth occurred over the course of the experiment. A value of -40 indicates 40% of cells at the beginning of the experiment died by the end of the experiment. A value of -100 means all cells are dead at the end of the experiment.
NCI-60 Human Tumor Cell Lines Screen was performed using the standard one-dose NCI protocol, which is described in more detail at https://dtp.cancer.gov/discovery_development/nci-60/default.htm.
Compounds with GIPRCNT values below 10 were considered active. Activity score was based on GIPRCNT using the following formula: […]
Score is 0 for GIPRCNT values of 100 or above, 50 for GIPRCNT values of 0, and 100 for GIPRCNT values of -100.

Q: For `Cc1c(Cl)cccc1NC(=O)c1sc2nc3c(cc2c1N)CN(Cc1ccccc1)CC3`, which growth is on record?
A: The growth was 59.2%.

Q: `COc1cc(/C=C/CO)cc(OC)c1O[C@@H]1O[C@H](CO)[C@@H](O)[C@H](O)[C@H]1O` was tested. Which growth did it give?
A: Its growth is 96.8%.

Q: `NS(=O)(=O)c1ccc(-n2nc(-c3ccccc3)ccc2=O)cc1` was tested. Which growth did it give?
A: Its growth is 97.7%.

Q: Which growth does the source give for `CCOC(=O)CC[C@H](NC(=O)c1ccc(NC)c2ccccc12)C(=O)OCC` here?
A: Its growth is 90.3%.

Q: With `O=C1CS/C(=N/c2nnc(-c3ccc(O)cc3)s2)N1` as the compound, how does the growth read?
A: Its growth is 101%.

Q: Which growth does the source give for `C=C1C(=O)O[C@H]2[C@H]1CC/C(COC(=O)/C=C/c1cccnc1)=C\CC[C@@]1(C)O[C@@H]21` here?
A: The growth was 16.8%.

Q: How did the growth turn out when `Cc1cc(C)nc(NS(=O)(=O)c2ccc(Nc3ccc4c5c(n(CCCN(C)C)c(=O)c4c3)-c3ccccc3C5=O)cc2)n1` was run?
A: Its growth is 85%.

Q: `Cc1nc2sc(C(=O)Nc3cccc4ccccc34)c(N)c2cc1C(C)O` (stereo not given) was tested. Which growth did it give?
A: The growth was 36%.

Q: Which growth does the source give for `Nc1c(C(=O)Nc2ccccn2)sc2nc3c(cc12)CCCCC3` here?
A: Its growth is 39.4%.

Q: `CCSc1ccc(C2C(Br)C(=O)N2c2cc(OC)c(OC)c(OC)c2)cc1` (stereo not given) was tested. Which growth did it give?
A: Its growth is 31.6%.

Q: `O=c1c2ccccc2oc2ccc(OCCCCCN3CCCCCC3)cc12` was tested. Which growth did it give?
A: Its growth is 69.4%.

Q: How did the growth turn out when `COC(=O)/C=C/c1cc(OC)c2c(c1)[C@@H](C(=O)OC)[C@H](c1ccc(OC)c(OC)c1)O2` was run?
A: Its growth is 45.5%.

Q: Which growth does the source give for `O=[N+]([O-])c1cccc(CN(Cc2cccc([N+](=O)[O-])c2O)c2ccccc2)c1O` here?
A: Its growth is 80.6%.

Q: For `CC1CCN(CCCCCOc2ccc3oc4ccccc4c(=O)c3c2)CC1`, which growth is on record?
A: The growth was 69.3%.

Q: `COc1cc(C(=O)Nc2cc(O)c(C/C=C(\C)CCC=C(C)C)c(O)c2)cc2c1O[C@]1(C)CC[C@@H](O)C(C)(C)[C@H]1C2` was tested. Which growth did it give?
A: Its growth is 26.5%.

Q: With `O=C(CN1N=C(c2ccc(F)cc2)CCC1=O)Nc1nccs1` as the compound, how does the growth read?
A: The growth was 96.9%.

Q: Which growth does the source give for `O=[N+]([O-])c1ccc(Oc2ccc(-c3ccccc3)cc2)cc1` here?
A: Its growth is 96.6%.

Q: For `C[C@]12CC[C@@H]3c4ccc(O)cc4CC[C@H]3[C@@H]1C[C@H](O)C2`, which growth is on record?
A: Its growth is 71.6%.

Q: With `C=C1C(=O)O[C@H]2[C@H]1CC/C(COC(=O)Nc1nc3ccccc3[nH]1)=C\CC[C@@]1(C)O[C@@H]21` as the compound, how does the growth read?
A: The growth was 67.4%.

Q: Which growth does the source give for `COc1ccc(NC(=O)c2sc3nc(C)c(C(C)=O)cc3c2N)cc1` here?
A: The growth was 101%.

Q: How did the growth turn out when `Cc1c(Cl)cccc1NC(=O)c1sc2nc3c(cc2c1N)CCCCCC3` was run?
A: Its growth is 42.4%.

Q: With `COc1ccc(C(=O)c2cc(F)c(F)c(OC)c2F)cc1OC(=O)CCl` as the compound, how does the growth read?
A: Its growth is 39.4%.

Q: `Cc1ccc(C(=O)/C(=C/c2ccc([N+](=O)[O-])cc2)S(=O)Cc2ccccc2)cc1` (stereo not given) was tested. Which growth did it give?
A: Its growth is -41.1% (active).

Q: `Nc1c(C(=O)Nc2ccccc2Cl)sc2nc3c(cc12)CN(Cc1ccccc1)CC3` was tested. Which growth did it give?
A: The growth was 101%.

Q: `S=C(Nc1ccccc1)c1ccccn1` was tested. Which growth did it give?
A: The growth was 85.9%.

Q: For `Cc1nccc2c3ccc(OCc4cn(-c5ccc(Cl)cc5)nn4)cc3n(CC(C)C)c12`, which growth is on record?
A: Its growth is 37.7%.

Q: For `COc1ccc([C@H]2[C@@H](F)C(=O)N2c2cc(OC)c(OC)c(OC)c2)cc1F`, which growth is on record?
A: Its growth is 33.3%.

Q: For `N#Cc1ccc(C2C3=C(CCCC3=O)OC3=C2C(=O)c2ccccc2C3=O)cc1` (stereo not given), which growth is on record?
A: The growth was 12.6%.

Q: For `C#C[C@@]1(O)[C@@H](CO)O[C@@H](n2cnc3c(-c4ccccc4)ncnc32)[C@@H]1O`, which growth is on record?
A: Its growth is 102%.

Q: `COc1cc(-c2csc(NC(=O)Nc3ccc(C(F)(F)F)cc3)n2)cc(OC)c1OC` was tested. Which growth did it give?
A: Its growth is 3.08% (active).

Q: How did the growth turn out when `COC(=O)c1ccc2c(c1)n(Cc1ccc3ccccc3c1)c[n+]2Cc1ccc2ccccc2c1` was run?
A: The growth was 38.4%.

Q: How did the growth turn out when `O=c1cc(/C=N\Nc2nc(-c3ccc(Cl)cc3Cl)cs2)c2cc(Cl)ccc2o1` was run?
A: The growth was 95%.

Q: How did the growth turn out when `C=C(C)[C@@H]1CC[C@]2(C(=O)OCCOCCOCC[P+](c3ccccc3)(c3ccccc3)c3ccccc3)CC[C@]3(C)[C@H](CC[C@@H]4[C@@]5(C)CC[C@H](OC(=O)C(Cl)Cl)C(C)(C)[C@@H]5CC[C@]43C)[C@@H]12` was run?
A: The growth was -46.9% (active).

Q: `COc1cc(F)c(-c2nc3c(C)cccc3n2Cc2c(F)cccc2F)c(F)c1` was tested. Which growth did it give?
A: The growth was 92.1%.

Q: How did the growth turn out when `CC(=O)O[C@@H]1C[C@]2(C)[C@H]3[C@H](O)C[C@@H]4C5=CC(C)(C)CC[C@]5(C)CC[C@@]4(C)[C@]3(C)CC[C@H]2C(C)(C)[C@H]1O` was run?
A: Its growth is 99.9%.

Q: With `C#C[C@@]1(O)[C@@H](CO)O[C@@H](n2cc(I)c3c(N)ncnc32)[C@@H]1O` as the compound, how does the growth read?
A: The growth was 6.87% (active).

Q: For `COc1ccc(NC(=O)Nc2ccc(Nc3nc(C)cc(Nc4ccc(C)cc4)n3)cc2)cc1`, which growth is on record?
A: The growth was -71% (active).

Q: Which growth does the source give for `O=c1nc(-c2ccccc2)c2cc(-c3ccc(N4CCCC4)nc3)ccc2[nH]1` here?
A: The growth was 83.9%.

Q: `CCC[S@](=O)c1ccc2nc(NC(=O)OC)[nH]c2c1` was tested. Which growth did it give?
A: The growth was 100%.

Q: For `O=C1NN(c2ccccc2)C(c2ccc3c(c2)OCO3)N2CCC[C@@H]12` (stereo not given in full), which growth is on record?
A: The growth was 110%.

Reference: PubChem BioAssay (NCI)
